Source: PubChem (National Center for Advancing Translational Sciences (NCATS))
Rows were chosen to be rich in hits. Some 4.7% of all compounds tested hit in one or more screens of this group.
TRHR agonist – activates the human TRH receptor; P34981; TRHR cells, calcium flux fluo-8, FDSS agonist mode; activation, % at 2 µM; 360,000 compounds, 0.18% hits; AID 493084
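TRHR-expressing cells loaded with fluo-8 calcium dye; 23 nL library compound pin-transferred, kinetic FDSS fluorescence (Ex 480/Em 530) recorded about 180 s for agonist-induced calcium release, before a 10 nM TRH EC20 addition for potentiator mode.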
D1 antagonist – human D1 dopamine receptor antagonism. activity change, negative = inhibition, % at 10 µM. 360,000 compounds, 3.2% hits. AID 504652. P21728. HEK293 TREx D1 cells, calcium flux, dopamine EC80; active compounds read low; in the data active means activity change below about -30%
Target sequence (P21728 whole entry, looked up): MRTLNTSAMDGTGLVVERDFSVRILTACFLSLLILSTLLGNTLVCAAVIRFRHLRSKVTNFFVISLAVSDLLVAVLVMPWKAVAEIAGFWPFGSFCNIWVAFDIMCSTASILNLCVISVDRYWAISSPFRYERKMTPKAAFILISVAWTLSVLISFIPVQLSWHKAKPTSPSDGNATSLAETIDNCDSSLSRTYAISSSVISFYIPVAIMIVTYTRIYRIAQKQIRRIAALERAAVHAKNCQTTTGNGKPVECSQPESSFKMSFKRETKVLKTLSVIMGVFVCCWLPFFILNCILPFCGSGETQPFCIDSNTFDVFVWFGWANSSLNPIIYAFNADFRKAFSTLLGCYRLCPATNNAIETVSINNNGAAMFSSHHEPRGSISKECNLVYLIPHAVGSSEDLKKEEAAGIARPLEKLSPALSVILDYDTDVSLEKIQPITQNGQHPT
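Inducible Hek293 Trex D1 cells (tetracycline, overnight, 30 C). Calcium dye 30–90 min RT. Antagonist mode: EC80 dopamine added after 180 s compound read.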
TRHR PAM – TRH receptor (human) allosteric enhancement; enhancement, % at 2 µM; AID 493056; TRHR cells, fluo-8 calcium fluorescence, EC20 TRH enhancement; 360,000 compounds, 0.66% hits; in the data active means enhancement above about 30%
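TRHR-expressing cells loaded with fluo-8 calcium dye were read kinetically (ex 480/em 530) during compound addition, then stimulated with an EC20 of TRH (10 nM final). Enhancement of the Gq-mediated intracellular calcium response was scored.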
D1 potentiator – human D1 dopamine receptor positive modulation | potentiation, % at 10 µM | P21728 | HEK293 TREx D1 cells, calcium flux, dopamine EC20 potentiation | 360,000 compounds, 0.036% hits | AID 504651; in the data active means potentiation above about 30%
D1 agonist – human D1 receptor agonism; HEK293 T-REx D1 cells, calcium flux, agonist mode; 360,000 compounds, 1% hits; activation, % at 2 µM; AID 504660
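Inducible HEK293 T-REx D1 cells, force-coupled to calcium signalling, were plated at 4000 cells/well with tetracycline and held overnight at 30 C. After no-wash calcium dye loading, compound-evoked calcium rise over 180 s flagged agonists.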
Each line names hits and unclear results; the compound was inactive in the other large screens; ! = not confirmed by another sample. Unless noted, no stated cut-off is given here; in the data, active means activation above about 30%; inactive means the rest.

O=C(Nc1c(-c2ccccc2)nc2ccccn12)c1ccccc1F	D1 antagonist -75!
Cc1cc[n+](CC(=O)c2cccc([N+](=O)[O-])c2)c2ccccc12	TRHR PAM 34
CC1CN(c2ccc([N+](=O)[O-])c(NCCOc3ccccc3)c2)CCN1 (stereo not drawn)	D1 agonist 32
CCSc1nc2n(n1)C(c1ccc(Cl)cc1Cl)C(C(=O)Nc1ccccc1C)=C(C)N2 (stereo not drawn)	D1 antagonist -33.8
CCCCOc1ccc(C(=O)NCCc2cccs2)cc1	D1 antagonist -32
S=C(Nc1cccc(Cl)c1)NC1CCCCC1	D1 antagonist -34
COc1cccc2c1C(=O)c1c(O)c3c(c(O)c1C2=O)C[C@@](O)(C(=O)CO)C[C@@H]3O[C@H]1C[C@H](N)[C@H](O)[C@H](C)O1	D1 agonist 34
CCSc1ncc(Cl)c(C(=O)Nc2sc(C(C)=O)c(C)c2C(=O)OC)n1	none
O=C(CSc1ccc2nc(-c3ccccc3)cn2n1)Nc1ccccc1C(F)(F)F	D1 antagonist -71
S=C(NCc1ccc(Cl)cc1)Nc1ccncc1	D1 antagonist -43
Cc1oc2ccc(O)c(CN3CCCCC3C)c2c1C(=O)Nc1ccccc1 (stereo not drawn)	none
CC(C)Oc1ccc(CNC(=O)c2ccc(Cn3c(=O)c4cccn4c4cccnc43)cc2)cc1	none
CCN1CCc2c(sc(NC(=O)c3ccc(S(=O)(=O)N(C)c4ccccc4)cc3)c2C(=O)NC)C1	TRHR agonist 48, D1 agonist 175
CCCCCCCCCCCC(=O)NC(Cc1ccc(OC)c([N+](=O)[O-])c1)C(=O)O (stereo not drawn)	D1 antagonist -48.2, D1 agonist 137.1
N#Cc1nc(COc2ccccc2Cl)oc1NCCc1ccccc1	none
Cc1cc(-c2ccc(C)c(S(=O)(=O)NCCCN3CCN(c4ccccc4F)CC3)c2)on1	D1 antagonist -67
O=C1/C(=C/c2cccc(F)c2)Oc2cc(O)ccc21	D1 antagonist -36, D1 agonist 34
Cn1c(CNC(=O)CCNC(=O)c2cccc(Cl)c2)cc(=O)n(C)c1=O	none
CC(C)n1cc(CN2CCC(C(=O)Nc3cccc(-c4cccc(Cl)c4)c3)CC2)cn1	D1 agonist 41
O=C(CN(Cc1ccccc1)C(=O)c1csnn1)NCc1ccccc1	D1 antagonist -66.7
Cc1cccn2c(=O)nc(SCC(=O)c3ccccc3)nc12	D1 antagonist -57
Cc1cc(NC(=O)COc2ccccc2)cc(-c2nc3ccccc3o2)c1O	none
O=C(Nc1cccc(F)c1)C1CCN(S(=O)(=O)c2ccc3[nH]c4c(c3c2)CCCCC4)CC1	D1 antagonist -32
CCOC(=O)Cn1c(=O)n(-c2ccccc2OC)c2nc(-c3ccccc3)nc(C(N)=O)c21	none
O=C1CCCC2=C1C(c1ccc(O)c(O)c1)c1c(ccc3ncccc13)N2 (stereo not drawn)	none
CCCCc1c(C)nc2c(-c3ccc(OC)cc3)c(C)[nH]n2c1=O	D1 agonist 41.6
Cc1ccc(S(=O)(=O)NC(=O)NCCCN2CCOCC2)cc1	D1 antagonist -56
Cc1ccc(OCC(=O)NCCNC(=O)c2cnccn2)cc1C	D1 agonist 39
CC(CCc1ccccc1)NC(=O)c1cccc([N+](=O)[O-])c1 (stereo not drawn)	none
CCN(CC)c1ccc(/C=C2\C(=O)c3ccc(C(=O)O)cc3C2=O)cc1	TRHR agonist 106.2, D1 agonist 354.0
CCCCOc1ccc(C(=O)NCC(c2ccc(Cl)cc2)N2CCOCC2)cc1 (stereo not drawn)	none
Cc1cc(C=O)c(C)n1-c1ccc(Oc2ccc([N+](=O)[O-])cn2)cc1	D1 antagonist -53
COc1ccc(CNC(=O)c2cc(=O)c3cc(C)ccc3o2)cc1	D1 antagonist -36
CCn1nnc2cc(C(=O)Nc3ccc(Cl)cc3C)ccc21	none
CC(C)n1cc(/C=C2\NC(=O)N(c3cccc(Cl)c3)C2=O)c2ccccc21	D1 antagonist -68.0
CC(C)(C)c1ccc(C(=O)Nc2ccccc2C(=O)OCc2cc(=O)n3ccsc3n2)cc1	none
CC1CN(S(=O)(=O)c2ccccc2)CC(C)O1 (stereo not drawn)	D1 antagonist -35
Cc1cccc(Cn2c(=O)n(-c3cc(C)cc(C)c3)c(=O)c3oc4ccccc4c32)c1	none
CC1=C(C(=O)Nc2cc(C)ccc2C)C2(CCCCCC2)OC1=O	none
